{
  "source": "PubChem BioAssay (NCATS)",
  "key": {"HaCat [1]": {"tested_on": "HaCat", "experiment": "Cytotoxic Profiling of Annotated Libraries Using Quantitative High-Throughput Screening (AID 1296008); further: potency means the concentration at half of the fitted maximal effect; on max response: on the % scale 0 is the no-effect control and ±100 the full control effect", "conditions": "Five cell lines viability, CellTiter-Glo ATP luminescence, 48-72 h; max response: stronger effect = lower value", "procedure,_shortened": "(§1)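 Compounds were pin-transferred onto cells and incubated 48 or 72 hr at 37 degree Celsius, 95% humidity. CellTiter-Glo was added, plates sat 10 min at room temperature, then ATP-coupled luminescence was imaged as the viability read-out.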"}, "KB-3-1": {"tested_on": "KB-3-1", "experiment": "Cytotoxic Profiling of Annotated Libraries Using Quantitative High-Throughput Screening (AID 1296008)", "conditions": "Five cell lines viability, CellTiter-Glo ATP luminescence, 48-72 h; max response: stronger effect = lower value", "procedure,_shortened": "as §1"}, "NIH3T3": {"tested_on": "NIH3T3", "experiment": "Cytotoxic Profiling of Annotated Libraries Using Quantitative High-Throughput Screening (AID 1296008)", "conditions": "Five cell lines viability, CellTiter-Glo ATP luminescence, 48-72 h; max response: stronger effect = lower value", "procedure,_shortened": "as §1"}, "HACAT [2]": {"tested_on": "HACAT", "experiment": "qHTS assay to identify novel small-molecules to repurpose for Merkel cell carcinoma treatment (AID 1296009)", "conditions": "MCC and control cell lines, CellTiter-Glo viability, 72 h; series mostly up to 44.8 µM", "procedure,_shortened": "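Cells exposed to NPC (8-point) and MIPE (11-point) compound dilutions for 72 hr at 37 degree celsius; viability read by CellTiter-Glo luminescence, normalized to no-cell and DMSO in-plate controls.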"}},
  "note": "Inconclusive results are not listed. Values without a mark were called inactive. Active and inactive are the calls of the source. The call rests on the fitted dose curve; in most records, active means well fitted inhibition curve with a large enough effect; inconclusive means small, poorly fitted or top-dose-only effect; inactive means flat fitted curve, though single readings scatter. Further: nearly all actives have a fitted effect of over 60% in size.",
  "data": [
    {"smiles": "CC1=CC(=O)CC2C1(O)CCC(C)C21CC(c2ccoc2)OC1=O", "note": "(stereo not drawn)", "values": [
      {"measurement": "max response", "setting": "HaCat [1]", "result": -50.8, "unit": "%"},
      {"measurement": "max response", "setting": "KB-3-1", "result": -1.68, "unit": "%"},
      {"measurement": "max response", "setting": "NIH3T3", "result": -0.573, "unit": "%"}
    ]},
    {"smiles": "C[C@@H]1C[C@@H](O)[C@@]23CO[C@@H](O)[C@@H]2CCC[C@@H]3[C@@]12C[C@@H](c1ccoc1)OC2=O", "values": [
      {"measurement": "max response", "setting": "HaCat [1]", "result": -27.9, "unit": "%"},
      {"measurement": "max response", "setting": "KB-3-1", "result": 7.75, "unit": "%"},
      {"measurement": "max response", "setting": "NIH3T3", "result": 4.21, "unit": "%"}
    ]},
    {"smiles": "C=C1CCC2C(C)(C)CCC[C@]2(C)[C@H]1C/C=C(\\CO)C(=O)C(=O)O", "note": "(stereo partly drawn)", "values": [
      {"measurement": "max response", "setting": "HaCat [1]", "result": 3.5, "unit": "%"},
      {"measurement": "max response", "setting": "KB-3-1", "result": -9.53, "unit": "%"},
      {"measurement": "max response", "setting": "NIH3T3", "result": -2.57, "unit": "%"}
    ]},
    {"smiles": "CC(O)CCC1C(CO[C@@H]2O[C@H](CO)[C@@H](O)[C@H](O)[C@H]2O)CC(O)CC1(C)C", "note": "(stereo partly drawn)", "values": [
      {"measurement": "max response", "setting": "HaCat [1]", "result": -5.9, "unit": "%"},
      {"measurement": "max response", "setting": "KB-3-1", "result": 8.38, "unit": "%"},
      {"measurement": "max response", "setting": "NIH3T3", "result": -8.75, "unit": "%"}
    ]},
    {"smiles": "CC(C)c1cc(C(=O)N2CC[C@@H](NC(=O)C3CC3)C2)n[nH]1", "values": [
      {"measurement": "max response", "setting": "HaCat [1]", "result": 0.869, "unit": "%"},
      {"measurement": "max response", "setting": "KB-3-1", "result": 2.09, "unit": "%"},
      {"measurement": "max response", "setting": "NIH3T3", "result": -14.5, "unit": "%"}
    ]},
    {"smiles": "Oc1ccc2nc(CN3CCC(Cc4ccccc4F)CC3)[nH]c2c1", "values": [
      {"measurement": "outcome", "setting": "HaCat [1]", "result": "inactive"},
      {"measurement": "max response", "setting": "KB-3-1", "result": -7.21, "unit": "%"},
      {"measurement": "max response", "setting": "NIH3T3", "result": -12, "unit": "%"},
      {"measurement": "Potency", "setting": "HACAT [2]", "result": "inactive"}
    ]},
    {"smiles": "Cc1cc(C)c(Nc2ccnc(Nc3ccc(C#N)cc3)n2)c(C)c1", "values": [
      {"measurement": "Potency", "setting": "KB-3-1", "result": "20.6 µM (active)"},
      {"measurement": "Potency", "setting": "NIH3T3", "result": "13 µM (active)"}
    ]},
    {"smiles": "CC1(C)C2CC(OC3OC(COC4OCC(O)(CO)C4O)C(O)C(O)C3O)C1(C)CC2O", "note": "(stereo not drawn)", "values": [
      {"measurement": "max response", "setting": "HaCat [1]", "result": -6.58, "unit": "%"},
      {"measurement": "outcome", "setting": "KB-3-1", "result": "inactive"}
    ]},
    {"smiles": "COC(=O)c1cc(OC)cc(OC)c1C(=O)c1c(OC)cc2c(c1O)C1CCCC(C)(O2)O1", "note": "(stereo not drawn)", "values": [
      {"measurement": "max response", "setting": "HaCat [1]", "result": 3.65, "unit": "%"},
      {"measurement": "outcome", "setting": "KB-3-1", "result": "inactive"},
      {"measurement": "outcome", "setting": "NIH3T3", "result": "inactive"}
    ]},
    {"smiles": "COc1cc2c3c(cc4ccccc4c3c1O)NC2=O", "values": [
      {"measurement": "outcome", "setting": "KB-3-1", "result": "inactive"},
      {"measurement": "outcome", "setting": "NIH3T3", "result": "inactive"}
    ]}
  ]
}
